# In publication PMC7862700, “An all-to-all approach to the identification of sequence-specific readers for epigenetic DNA modifications on cytosine”:
# How the values were obtained:
# Test in all cases: DAPPL (digital affinity profiling via proximity ligation, sequencing); 10 mM Tris-HCl pH 7.5, 50 mM NaCl, 1 mM DTT, 4% glycerol, room temperature, 30 min; GST-TFs on glutathione beads, 16-mer random dsDNA library, 0.1% formaldehyde crosslink after washing; high values mean tight binding
# [1] = molecular target: T1, FLI1 (Homo sapiens, UniProt Q01543 1-452); settings: protein: recombinant; tags: N-terminal GST; dsDNA, one strand shown
# T1 sequence: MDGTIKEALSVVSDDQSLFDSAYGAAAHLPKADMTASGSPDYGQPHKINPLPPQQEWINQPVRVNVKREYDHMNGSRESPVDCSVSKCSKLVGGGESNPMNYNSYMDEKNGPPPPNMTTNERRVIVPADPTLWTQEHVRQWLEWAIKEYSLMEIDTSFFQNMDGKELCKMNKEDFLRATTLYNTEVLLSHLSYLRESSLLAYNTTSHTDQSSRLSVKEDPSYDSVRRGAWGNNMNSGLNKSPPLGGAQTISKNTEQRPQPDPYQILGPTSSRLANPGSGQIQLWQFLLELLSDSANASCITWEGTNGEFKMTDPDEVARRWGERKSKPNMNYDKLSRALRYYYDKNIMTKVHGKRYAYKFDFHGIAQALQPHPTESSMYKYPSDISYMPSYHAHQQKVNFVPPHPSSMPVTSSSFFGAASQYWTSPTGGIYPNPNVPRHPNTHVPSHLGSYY
# Summary of the method: (§1)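 Human transcription factors fused to GST were expressed in yeast, captured on glutathione beads, given DNA barcodes and pooled with a GST-only negative control. Pools were incubated with 200 nmole of a 16-mer random double-stranded DNA library in Tris/NaCl/DTT/glycerol buffer at room temperature for 30 min. They were then washed, crosslinked with 0.1% formaldehyde, proximity-ligated (BsaI/T4 ligase, 1 h, 37 °C), PCR-amplified and sequenced on an Illumina NextSeq500. Binding signal is each 6-mer's read frequency for a factor divided by its frequency for the GST control.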
# [2] = molecular target: T2, ELK1 (Homo sapiens, UniProt P19419 1-428); settings: protein: recombinant; tags: N-terminal GST; dsDNA, one strand shown
# T2 sequence: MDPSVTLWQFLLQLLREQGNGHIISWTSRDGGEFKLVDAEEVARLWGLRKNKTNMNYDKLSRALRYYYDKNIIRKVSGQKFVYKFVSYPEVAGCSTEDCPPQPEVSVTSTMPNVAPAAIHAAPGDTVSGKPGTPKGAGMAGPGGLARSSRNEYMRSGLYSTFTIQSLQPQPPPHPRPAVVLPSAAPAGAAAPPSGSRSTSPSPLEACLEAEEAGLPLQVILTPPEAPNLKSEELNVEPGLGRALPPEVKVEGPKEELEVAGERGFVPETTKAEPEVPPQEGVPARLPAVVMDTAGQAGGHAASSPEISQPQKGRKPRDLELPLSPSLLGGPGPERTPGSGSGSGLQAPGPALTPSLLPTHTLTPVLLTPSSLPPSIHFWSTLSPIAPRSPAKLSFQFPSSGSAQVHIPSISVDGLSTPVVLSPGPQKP
# Summary of the method: as §1
# [3] = molecular target: T3, GABPA (Homo sapiens, UniProt Q06546 1-454); settings: protein: recombinant; tags: N-terminal GST; dsDNA, one strand shown
# T3 sequence: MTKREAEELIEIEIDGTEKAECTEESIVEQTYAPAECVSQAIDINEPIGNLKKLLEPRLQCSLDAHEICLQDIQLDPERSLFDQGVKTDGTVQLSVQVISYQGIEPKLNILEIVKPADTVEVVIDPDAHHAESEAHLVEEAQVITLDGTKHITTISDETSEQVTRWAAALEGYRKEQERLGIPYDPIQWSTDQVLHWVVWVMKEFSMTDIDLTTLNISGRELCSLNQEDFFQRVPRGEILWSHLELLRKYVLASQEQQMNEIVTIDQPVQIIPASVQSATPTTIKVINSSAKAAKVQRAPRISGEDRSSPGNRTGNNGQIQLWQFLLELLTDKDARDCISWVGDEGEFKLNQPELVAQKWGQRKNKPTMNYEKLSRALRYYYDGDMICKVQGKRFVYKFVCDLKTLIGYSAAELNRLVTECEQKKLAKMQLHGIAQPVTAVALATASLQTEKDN
# Summary of the method: as §1
# [4] = molecular target: T4, ERG (Homo sapiens, UniProt P11308 1-479); settings: protein: recombinant; tags: N-terminal GST; dsDNA, one strand shown
# T4 sequence: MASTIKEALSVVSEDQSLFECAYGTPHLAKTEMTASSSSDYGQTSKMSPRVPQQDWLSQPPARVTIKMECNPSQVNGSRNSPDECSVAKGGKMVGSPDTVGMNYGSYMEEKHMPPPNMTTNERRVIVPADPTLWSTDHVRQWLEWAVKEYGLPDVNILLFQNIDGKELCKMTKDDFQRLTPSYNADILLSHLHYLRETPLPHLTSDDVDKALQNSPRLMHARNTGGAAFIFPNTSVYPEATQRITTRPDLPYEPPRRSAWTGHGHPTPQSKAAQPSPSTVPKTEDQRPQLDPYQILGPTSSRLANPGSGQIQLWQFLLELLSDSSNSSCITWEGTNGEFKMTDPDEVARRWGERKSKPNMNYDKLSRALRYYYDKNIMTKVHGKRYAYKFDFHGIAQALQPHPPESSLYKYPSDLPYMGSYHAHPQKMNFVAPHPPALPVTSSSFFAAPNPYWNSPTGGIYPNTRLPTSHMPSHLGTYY
# Summary of the method: as §1
# [5] = molecular target: ELF1 (Homo sapiens, UniProt P32519 1-619); settings: protein: recombinant; tags: N-terminal GST; dsDNA, one strand shown
# Sequence of ELF1 (P32519 whole entry): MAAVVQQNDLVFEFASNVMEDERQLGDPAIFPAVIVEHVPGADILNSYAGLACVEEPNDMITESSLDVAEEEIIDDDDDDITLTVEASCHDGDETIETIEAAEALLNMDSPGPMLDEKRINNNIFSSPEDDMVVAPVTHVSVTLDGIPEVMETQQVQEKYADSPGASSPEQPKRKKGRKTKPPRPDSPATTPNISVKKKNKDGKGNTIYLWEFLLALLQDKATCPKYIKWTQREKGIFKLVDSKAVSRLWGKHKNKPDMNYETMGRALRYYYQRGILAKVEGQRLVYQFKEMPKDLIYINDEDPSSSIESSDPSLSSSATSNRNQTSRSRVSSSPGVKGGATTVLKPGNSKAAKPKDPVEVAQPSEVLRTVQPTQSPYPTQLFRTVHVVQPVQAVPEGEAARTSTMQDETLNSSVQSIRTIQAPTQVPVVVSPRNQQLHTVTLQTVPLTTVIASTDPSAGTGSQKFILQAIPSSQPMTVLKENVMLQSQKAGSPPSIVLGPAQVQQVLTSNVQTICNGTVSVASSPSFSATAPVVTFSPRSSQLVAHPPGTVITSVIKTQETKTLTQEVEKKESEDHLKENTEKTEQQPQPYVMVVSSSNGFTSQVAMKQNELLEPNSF
# Summary of the method: as §1
# [6] = molecular target: T5, EHF (Homo sapiens, UniProt Q9NZC4 1-300); settings: protein: recombinant; tags: N-terminal GST; dsDNA, one strand shown
# T5 sequence: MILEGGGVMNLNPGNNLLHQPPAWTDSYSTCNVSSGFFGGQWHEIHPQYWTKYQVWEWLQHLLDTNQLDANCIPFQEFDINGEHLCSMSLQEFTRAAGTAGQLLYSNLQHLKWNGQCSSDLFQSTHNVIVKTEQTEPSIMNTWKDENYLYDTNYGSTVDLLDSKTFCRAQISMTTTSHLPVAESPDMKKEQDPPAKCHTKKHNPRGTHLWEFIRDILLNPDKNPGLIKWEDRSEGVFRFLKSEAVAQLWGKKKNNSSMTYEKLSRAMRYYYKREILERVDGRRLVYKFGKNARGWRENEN
# Summary of the method: as §1
# [7] = molecular target: SPI1 (Homo sapiens, UniProt P17947 1-270); settings: protein: recombinant; tags: N-terminal GST; dsDNA, one strand shown
# Summary of the method: as §1
# [8] = molecular target: SPIB (Homo sapiens, UniProt Q01892 1-262); settings: protein: recombinant; tags: N-terminal GST; dsDNA, one strand shown
# Sequence of SPIB (Q01892 whole entry): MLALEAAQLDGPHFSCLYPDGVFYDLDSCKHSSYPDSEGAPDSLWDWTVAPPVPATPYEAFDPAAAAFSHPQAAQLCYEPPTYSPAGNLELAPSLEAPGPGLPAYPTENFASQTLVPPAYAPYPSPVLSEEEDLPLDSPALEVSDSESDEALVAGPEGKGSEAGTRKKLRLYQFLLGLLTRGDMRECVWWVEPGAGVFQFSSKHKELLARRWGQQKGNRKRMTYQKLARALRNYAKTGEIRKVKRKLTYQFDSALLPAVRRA
# Summary of the method: as §1
# [9] = molecular target: T6, ELK3 (Homo sapiens, UniProt P41970 1-407); settings: protein: recombinant; tags: N-terminal GST; dsDNA, one strand shown
# T6 sequence: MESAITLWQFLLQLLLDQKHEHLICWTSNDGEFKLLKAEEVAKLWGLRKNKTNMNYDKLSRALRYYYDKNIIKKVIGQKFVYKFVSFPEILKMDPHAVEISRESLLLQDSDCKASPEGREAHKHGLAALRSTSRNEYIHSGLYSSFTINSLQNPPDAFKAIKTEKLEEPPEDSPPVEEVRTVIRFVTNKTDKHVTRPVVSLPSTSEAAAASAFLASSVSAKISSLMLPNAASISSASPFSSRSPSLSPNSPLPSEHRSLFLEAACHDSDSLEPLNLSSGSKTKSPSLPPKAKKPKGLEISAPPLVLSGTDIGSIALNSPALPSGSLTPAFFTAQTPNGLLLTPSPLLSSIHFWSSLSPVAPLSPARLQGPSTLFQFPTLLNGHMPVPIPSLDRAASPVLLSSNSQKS
# Summary of the method: as §1
# [10] = molecular target: T7, FEV (Homo sapiens, UniProt Q99581 1-238); settings: protein: recombinant; tags: N-terminal GST; dsDNA, one strand shown
# T7 sequence: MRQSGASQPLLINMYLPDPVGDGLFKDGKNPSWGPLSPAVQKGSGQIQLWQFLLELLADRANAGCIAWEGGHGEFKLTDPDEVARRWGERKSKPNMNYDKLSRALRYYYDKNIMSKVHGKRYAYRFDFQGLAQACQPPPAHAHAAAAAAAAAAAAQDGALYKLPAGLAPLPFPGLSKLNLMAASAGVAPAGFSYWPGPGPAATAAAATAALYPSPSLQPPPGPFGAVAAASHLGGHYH
# Summary of the method: as §1
# [11] = molecular target: ETV5 (Homo sapiens, UniProt P41161 1-510); settings: protein: recombinant; tags: N-terminal GST; dsDNA, one strand shown
# Sequence of ETV5 (P41161 whole entry): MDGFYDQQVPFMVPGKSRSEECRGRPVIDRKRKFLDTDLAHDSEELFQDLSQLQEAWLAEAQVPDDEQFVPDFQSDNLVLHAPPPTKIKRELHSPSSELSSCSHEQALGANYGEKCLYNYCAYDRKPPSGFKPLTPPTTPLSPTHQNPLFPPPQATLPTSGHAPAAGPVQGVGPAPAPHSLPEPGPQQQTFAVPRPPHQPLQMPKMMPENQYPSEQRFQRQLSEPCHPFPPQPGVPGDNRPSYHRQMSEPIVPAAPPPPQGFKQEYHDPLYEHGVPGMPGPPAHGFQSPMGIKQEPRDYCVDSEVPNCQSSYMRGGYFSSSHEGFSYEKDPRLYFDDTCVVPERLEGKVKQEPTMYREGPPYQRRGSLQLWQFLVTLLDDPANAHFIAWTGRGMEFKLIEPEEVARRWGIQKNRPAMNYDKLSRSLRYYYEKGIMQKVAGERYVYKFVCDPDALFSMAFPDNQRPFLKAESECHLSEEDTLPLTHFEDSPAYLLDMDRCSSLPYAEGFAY
# Summary of the method: as §1
# [12] = molecular target: HSF1 (Homo sapiens, UniProt Q00613 1-529); settings: protein: recombinant; tags: N-terminal GST; chain copies: 3; dsDNA, one strand shown
# Sequence of HSF1 (Q00613 whole entry): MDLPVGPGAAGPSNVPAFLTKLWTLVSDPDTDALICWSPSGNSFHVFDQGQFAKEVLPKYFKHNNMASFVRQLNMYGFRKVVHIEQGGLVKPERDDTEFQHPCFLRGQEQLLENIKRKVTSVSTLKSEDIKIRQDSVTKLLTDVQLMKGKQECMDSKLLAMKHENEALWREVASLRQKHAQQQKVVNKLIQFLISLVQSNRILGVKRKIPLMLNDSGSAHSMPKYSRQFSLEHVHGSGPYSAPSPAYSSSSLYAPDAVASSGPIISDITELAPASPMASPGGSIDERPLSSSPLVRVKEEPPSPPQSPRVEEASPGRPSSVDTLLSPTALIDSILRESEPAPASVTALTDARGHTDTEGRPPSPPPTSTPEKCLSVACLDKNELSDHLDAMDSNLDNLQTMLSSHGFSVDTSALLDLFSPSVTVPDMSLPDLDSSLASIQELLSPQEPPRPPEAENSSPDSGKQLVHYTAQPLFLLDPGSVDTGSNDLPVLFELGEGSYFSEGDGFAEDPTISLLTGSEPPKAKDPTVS
# Summary of the method: as §1
# [13] = molecular target: T8, SPIC (Homo sapiens, UniProt Q8N5J4 1-248); settings: protein: recombinant; tags: N-terminal GST; dsDNA, one strand shown
# T8 sequence: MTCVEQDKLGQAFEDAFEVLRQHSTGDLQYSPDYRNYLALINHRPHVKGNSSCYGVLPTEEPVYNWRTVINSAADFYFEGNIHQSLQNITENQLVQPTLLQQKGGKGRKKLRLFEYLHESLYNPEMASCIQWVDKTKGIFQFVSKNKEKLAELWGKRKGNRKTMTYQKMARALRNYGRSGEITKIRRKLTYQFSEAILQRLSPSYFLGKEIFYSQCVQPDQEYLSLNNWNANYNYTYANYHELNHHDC
# Summary of the method: as §1
# [14] = molecular target: ELF4 (Homo sapiens, UniProt Q99607 1-663); settings: protein: recombinant; tags: N-terminal GST; dsDNA, one strand shown
# Sequence of ELF4 (Q99607 whole entry): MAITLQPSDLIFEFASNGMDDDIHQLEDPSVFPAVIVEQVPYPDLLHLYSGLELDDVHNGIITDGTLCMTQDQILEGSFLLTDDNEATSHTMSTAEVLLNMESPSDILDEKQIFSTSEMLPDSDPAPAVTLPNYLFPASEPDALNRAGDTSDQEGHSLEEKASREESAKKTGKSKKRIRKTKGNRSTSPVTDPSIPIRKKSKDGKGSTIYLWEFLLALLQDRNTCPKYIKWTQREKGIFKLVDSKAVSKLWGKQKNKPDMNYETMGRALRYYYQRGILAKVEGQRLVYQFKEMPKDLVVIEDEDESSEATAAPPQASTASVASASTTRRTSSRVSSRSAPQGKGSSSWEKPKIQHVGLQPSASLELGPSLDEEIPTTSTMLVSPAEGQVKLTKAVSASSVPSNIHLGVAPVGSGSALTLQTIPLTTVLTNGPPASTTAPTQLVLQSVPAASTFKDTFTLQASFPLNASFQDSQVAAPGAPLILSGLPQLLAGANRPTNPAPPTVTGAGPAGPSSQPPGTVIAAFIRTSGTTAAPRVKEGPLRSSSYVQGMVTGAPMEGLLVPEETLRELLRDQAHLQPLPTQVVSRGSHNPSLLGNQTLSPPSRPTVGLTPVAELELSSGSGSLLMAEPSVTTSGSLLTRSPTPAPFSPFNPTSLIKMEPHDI
# Summary of the method: as §1
# [15] = molecular target: T9, ELK4 (Homo sapiens, UniProt P28324-2 1-405); settings: protein: recombinant; tags: N-terminal GST; dsDNA, one strand shown
# T9 sequence: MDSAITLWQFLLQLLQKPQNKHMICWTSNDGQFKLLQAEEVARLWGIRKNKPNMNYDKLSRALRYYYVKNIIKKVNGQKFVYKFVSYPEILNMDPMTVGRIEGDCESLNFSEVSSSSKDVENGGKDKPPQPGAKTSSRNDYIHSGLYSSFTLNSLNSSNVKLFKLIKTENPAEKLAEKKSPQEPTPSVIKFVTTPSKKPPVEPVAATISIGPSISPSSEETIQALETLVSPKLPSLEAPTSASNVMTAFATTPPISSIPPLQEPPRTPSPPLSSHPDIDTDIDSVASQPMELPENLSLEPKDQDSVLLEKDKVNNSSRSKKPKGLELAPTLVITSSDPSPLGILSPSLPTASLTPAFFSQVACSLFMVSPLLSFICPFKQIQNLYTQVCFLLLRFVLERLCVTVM
# Summary of the method: as §1
# [16] = molecular target: T10, ETV2 (Homo sapiens, UniProt O00321 1-342); settings: protein: recombinant; tags: N-terminal GST; dsDNA, one strand shown
# T10 sequence: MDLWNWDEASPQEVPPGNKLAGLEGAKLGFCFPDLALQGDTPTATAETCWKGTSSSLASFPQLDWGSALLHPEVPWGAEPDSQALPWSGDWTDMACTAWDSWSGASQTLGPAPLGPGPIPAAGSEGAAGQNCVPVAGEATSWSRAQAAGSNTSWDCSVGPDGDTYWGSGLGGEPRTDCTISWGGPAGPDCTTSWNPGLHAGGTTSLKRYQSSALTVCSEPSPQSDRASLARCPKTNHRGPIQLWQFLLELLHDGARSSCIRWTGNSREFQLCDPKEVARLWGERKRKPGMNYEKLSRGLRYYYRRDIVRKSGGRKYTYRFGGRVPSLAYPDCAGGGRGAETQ
# Summary of the method: as §1
# [17] = molecular target: T11, ELF3 (Homo sapiens, UniProt P78545 1-371); settings: protein: recombinant; tags: N-terminal GST; dsDNA, one strand shown
# T11 sequence: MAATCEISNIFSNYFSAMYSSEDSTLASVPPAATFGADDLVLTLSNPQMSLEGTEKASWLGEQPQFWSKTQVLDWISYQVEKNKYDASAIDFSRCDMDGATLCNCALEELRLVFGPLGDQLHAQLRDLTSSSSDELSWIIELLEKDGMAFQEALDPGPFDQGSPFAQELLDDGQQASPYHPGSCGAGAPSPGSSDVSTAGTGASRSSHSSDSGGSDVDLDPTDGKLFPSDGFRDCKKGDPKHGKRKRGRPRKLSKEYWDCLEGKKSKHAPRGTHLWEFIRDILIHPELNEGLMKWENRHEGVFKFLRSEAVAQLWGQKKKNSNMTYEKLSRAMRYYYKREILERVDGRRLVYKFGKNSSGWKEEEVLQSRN
# Summary of the method: as §1
# [18] = molecular target: CRX (Homo sapiens, UniProt O43186 1-299); settings: protein: recombinant; tags: N-terminal GST; dsDNA, one strand shown
# Sequence of CRX (O43186 whole entry): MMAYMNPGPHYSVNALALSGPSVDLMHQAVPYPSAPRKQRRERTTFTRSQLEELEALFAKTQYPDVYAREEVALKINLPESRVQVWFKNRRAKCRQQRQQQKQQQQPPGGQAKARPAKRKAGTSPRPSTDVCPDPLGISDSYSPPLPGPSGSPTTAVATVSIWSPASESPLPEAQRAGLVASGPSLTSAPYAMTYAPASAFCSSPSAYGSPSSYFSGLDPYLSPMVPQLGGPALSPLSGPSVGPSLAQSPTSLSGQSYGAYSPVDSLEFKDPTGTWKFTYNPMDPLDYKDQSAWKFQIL
# Summary of the method: as §1
# [19] = molecular target: ETV1 (Homo sapiens, UniProt P50549 1-477); settings: protein: recombinant; tags: N-terminal GST; dsDNA, one strand shown
# Sequence of ETV1 (P50549 whole entry): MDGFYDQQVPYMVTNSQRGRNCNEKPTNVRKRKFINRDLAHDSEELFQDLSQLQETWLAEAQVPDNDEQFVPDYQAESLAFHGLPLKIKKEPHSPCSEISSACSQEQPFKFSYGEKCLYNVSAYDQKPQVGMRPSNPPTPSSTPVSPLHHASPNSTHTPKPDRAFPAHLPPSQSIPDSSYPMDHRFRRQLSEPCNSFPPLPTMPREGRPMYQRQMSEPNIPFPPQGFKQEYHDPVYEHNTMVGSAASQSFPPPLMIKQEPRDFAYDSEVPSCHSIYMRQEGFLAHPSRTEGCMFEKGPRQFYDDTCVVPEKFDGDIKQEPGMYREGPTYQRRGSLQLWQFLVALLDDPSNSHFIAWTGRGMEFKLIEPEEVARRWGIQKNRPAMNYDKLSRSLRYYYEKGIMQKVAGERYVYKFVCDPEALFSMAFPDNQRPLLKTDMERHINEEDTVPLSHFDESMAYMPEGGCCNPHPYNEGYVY
# Summary of the method: as §1
sequence,measurement,setting,value
TTTAAA,binding signal,[1],"1.27 fold enrichment (6-mer frequency, TF over GST control)"
same,binding signal,[2],"1.26 fold enrichment (6-mer frequency, TF over GST control)"
same,binding signal,[3],"1.19 fold enrichment (6-mer frequency, TF over GST control)"
same,binding signal,[4],"1.2 fold enrichment (6-mer frequency, TF over GST control)"
same,binding signal,[5],"1.29 fold enrichment (6-mer frequency, TF over GST control)"
same,binding signal,[6],"1.21 fold enrichment (6-mer frequency, TF over GST control)"
same,binding signal,[7],"1.31 fold enrichment (6-mer frequency, TF over GST control)"
same,binding signal,[8],"1.17 fold enrichment (6-mer frequency, TF over GST control)"
same,binding signal,[9],"1.32 fold enrichment (6-mer frequency, TF over GST control)"
same,binding signal,[10],"1.25 fold enrichment (6-mer frequency, TF over GST control)"
same,binding signal,[11],"1.21 fold enrichment (6-mer frequency, TF over GST control)"
same,binding signal,[12],"1.64 fold enrichment (6-mer frequency, TF over GST control)"
same,binding signal,[13],"1.02 fold enrichment (6-mer frequency, TF over GST control)"
same,binding signal,[14],"1.19 fold enrichment (6-mer frequency, TF over GST control)"
same,binding signal,[15],"1.37 fold enrichment (6-mer frequency, TF over GST control)"
same,binding signal,[16],"1.44 fold enrichment (6-mer frequency, TF over GST control)"
same,binding signal,[17],"1.28 fold enrichment (6-mer frequency, TF over GST control)"
same,binding signal,[18],"2.15 fold enrichment (6-mer frequency, TF over GST control)"
same,binding signal,[19],"1.2 fold enrichment (6-mer frequency, TF over GST control)"
